Shown are actives, neighbours in structure and some others; about 14% of the full set was active somewhere.
Pf growth 96h – inhibits malaria parasite growth, 96 h; P. falciparum luciferase reporter growth, 96 h; Potency, µM (series often up to 28.7 µM), most hits filed as inhibitors; actives 6.9% (n = 320,000)
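Parasite growth measured via integrated firefly luciferase reporter in P. falciparum. Infected erythrocytes at 2% hematocrit, 0.05% parasitemia final were treated 96 hours at 37 C under 5% CO2, and luminescence was read.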
Lassa entry inh – blocks Lassa virus binding to or entry into cells. actives 1.2% (n = 300,000). Lassa virus pseudotype entry inhibition, cell reporter. Potency, µM (top dose mostly 37.9 µM), most hits filed as inhibitors; calls by dose curve; tested in HEK293 cells; also: nearly all actives have a fitted effect of over 50% in size
HCMV inh – blocks human cytomegalovirus replication; HFF cells, HCMV-luciferase reporter, 72 h; active compounds read low; activity change, negative = inhibition, % at 57.5 µM; actives 4.5% (n = 410,000); AID 1259415; in the data active = activity change below about -60%; inconclusive = no clear call, values can overlap the other calls; inactive = above about -39%
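HFF cells seeded 16 h at 37C, treated with compounds, infected with luciferase-reporter HCMV at MOI 1 PFU/cell; luciferase read at 72 h post infection, normalized to buffer-only and Salinomycin controls.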
HCV inhibitor – HCV inhibition; Huh7.5.1 HCVcc-Cre infection, luciferase reporter, 44 h; Potency, µM (doses to about 41.8 µM), actives largely listed as inhibitors; actives 3.4% (n = 340,000)
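Infectious HCVcc-Cre (~0.5 moi) was added to cells just after compound, with cells seeded 4 h earlier at 1,000 per well. Luciferase activity after 44 h culture reported infection; substrate was incubated 15 min at room temperature before reading.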
Pf growth 48h – P. falciparum growth inhibition at 48 hours (one generation). AID 504832. P. falciparum luciferase growth in erythrocytes, 48 h. actives 5.9% (n = 310,000). Potency, µM (titrated, usually from 28.7 µM), most hits filed as inhibitors
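Firefly luciferase activity from engineered P. falciparum reports growth; inhibitors lower the luminescent signal. Cultures contained 2% hematocrit erythrocytes at 0.1% final parasitemia.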
Marburg entry inh – blocks Marburg virus binding to or entry into cells | Marburg virus pseudotyped entry inhibition, cell reporter | Potency, µM (top dose mostly 37.8 µM), actives largely listed as inhibitors | actives 1.8% (n = 300,000); calls by dose curve; tested in HEK293 cells
Hits are given with their value; n = inactive; u = inconclusive; x = no result shown; ! = a repeat was not active; [ ] = another dose, or the depositor's remark. Unless noted, calls follow the shape of the dose curve; as a rule, active = well fitted inhibition curve with a large enough effect; inconclusive = small, poorly fitted or top-dose-only effect, or another doubt; inactive = no such curve, though single readings can be large or run the other way.

SMILES	Pf growth 96h	Lassa entry inh	HCMV inh	HCV inhibitor	Pf growth 48h	Marburg entry inh
Cc1cccc(C)c1NC(=O)CCCN1C(=O)CCn2nc(-c3cn(C)c4ccccc34)cc21	x	n	n	x	x	x
COc1ccc(-c2nnc(-c3cc4ccccc4oc3=O)o2)cc1	12µM	n	n	n	n	n
O=C(CN1CCOCC1)Nc1cccc(C(F)(F)F)c1	x	n	n	n	x	n
C=CCN1CC[C@]23c4c5ccc(O)c4O[C@H]2/C(=N/NC(=O)c2ccccc2)CC[C@@]3(O)[C@H]1C5	x	u	-63.7	n	x	0.0891µM!
Cc1cc(C)c2c(NC(=S)NC(=O)c3ccccc3)nn(C)c2n1	n	n	n	n	u	n
CCc1nnc(N/N=C/c2c(C)[nH]c3ccccc23)n1N	n	x	-90.2	n	n	n
Cn1nnnc1Sc1ncnc2scc(-c3cccc(F)c3)c12	u	x	u	x	4.65µM	x
O=C(C1CCCN(S(=O)(=O)c2ccc(F)cc2)C1)N1CCCCCC1 (centres undefined)	n	n	n	n	n	n
N#Cc1c(NC(=O)CCN2C(=O)c3ccccc3C2=O)oc(-c2ccccc2)c1-c1ccccc1	n	n	n	n	n	n
COc1ccc(/C(C)=N\Nc2nc(-c3ccc(Cl)cc3)cc(C(F)(F)F)n2)cc1OC	u	n	u	u	10µM	n
Cc1ccc(OC(C)C(=O)N2CCc3ccccc32)cc1 (centres undefined)	x	n	n	n	2.9µM	u
C=Cc1c(C)c2cc3[nH]c(cc4nc(cc5nc(cc1[nH]2)C(C)=C5CCC(=O)O)C(CCC(=O)O)=C4C)c(C)c3C=C	n	u	n	n	n	7.94µM!
CCOC(=O)C1=C(c2ccccc2)N2CCS(=O)(=O)N=C2S1	10.4µM	n	n	n	n	n
C=CCn1c(SCC(=O)N2CC(=O)Nc3ccccc32)nc2scc(-c3cccs3)c2c1=O	n	15µM	n	u	u	u
CN=C1NN=C(c2cc(C)n(-c3ccc(Cl)cc3)c2C)CS1	u	n	n	n	n	u
CCOc1ccc(-c2nc(N)ncc2Oc2ccc(OC)cc2)c(O)c1	u	n	n	14µM	12µM	n
C=CCN1CC[C@]23c4c5ccc(O)c4OC2C(=O)CC[C@@]3(O)[C@H]1C5 (some centres undefined)	x	x	n	x	x	x
CCOc1ccc(CCNC(=O)CS(=O)(=O)Cc2nc(-c3cccc(Cl)c3)oc2C)cc1	x	n	n	x	x	n
CCCCCCn1c(=O)n2n(c1=O)C[C@]1(OC(=O)Nc3c(C)noc3C)CN(S(=O)(=O)c3ccc(C)cc3)C[C@]1(O)C2	x	x	n	x	x	x
C=CCOC(=O)C1=C(C)NC(SCC)=C(C#N)C1c1ccc(Cl)cc1 (centres undefined)	10µM	n	n	10µM	u	u
COc1ccc(CN(C(=O)Nc2cccc(Cl)c2)c2ccccn2)cc1OC	x	n	n	x	x	n
CCn1cc(C2=NOC(C(=O)Nc3ccc4c(c3)OCO4)C2)c(C)n1 (centres undefined)	0.522µM	n	n	u	u	n
COc1cc(CCN2C(=O)N[C@@H](c3ccccc3)C(C(C)=O)=C2C)cc(OC)c1OC	x	x	x	x	x	n
CC1=C(C(=O)N2CCOCC2)CC(CC(=O)NCCN2CCOCC2)C(=O)N1Cc1ccccc1 (centres undefined)	x	x	n	x	x	x
COc1ccc(CCN(C)C(=O)CN2C(=O)NC3(CCCc4ccccc43)C2=O)cc1OC (centres undefined)	u	u	n	n	n	n
SMILES	Pf growth 96h	Lassa entry inh	HCMV inh	HCV inhibitor	Pf growth 48h	Marburg entry inh
CSCCC(=O)N1CCCC(N2CCN(c3cccc(C(F)(F)F)c3)CC2)C1 (centres undefined)	n	x	n	n	n	x
COC(=O)[C@@]1(Cc2ccc(OC)cc2)[C@H]2c3cc(C(=O)N4CCCC4)n(C[C@H](O)CO)c3C[C@H]2CN1C(=O)c1ccccc1	x	x	n	x	x	x
CC(C)(C)c1nc(CN2CCCCC2)cc(CN2CCCCC2)c1O	u	u	n	n	9.3µM	u
Cc1cc(Br)cn2c(Cc3ccccc3)c(-c3cccc(Br)c3)nc12	x	x	n	x	x	x
CCN(C(=O)CN1C(=O)NC2(CCCc3ccccc32)C1=O)c1ccc(F)cc1 (centres undefined)	u	x	n	n	u	x
CN1C(=O)C2(SCC(=O)N2c2ccc(Cl)cc2)c2ccccc21 (centres undefined)	x	n	n	x	x	x
Cc1cccc(OCCCCCN2CCOCC2)c1C	u	n	n	n	n	n
CCOc1ccc(-c2nc(S(=O)(=O)c3ccccc3)c(NC)o2)cc1	u	n	n	n	n	n
CN1CCC(=O)N([C@H](CSc2ccccc2)Cc2ccccc2)CC1	u	x	n	n	n	x
CC(C)c1ccc(NS(=O)(=O)c2ccc3nc(-c4ccccc4)[nH]c3c2)cc1	x	u	n	x	x	u
CCOC(=O)[C@@H]1[C@H]2COc3ccccc3[C@H]2N2C(=O)N(c3ccc(Cl)cc3)C(=O)[C@]12C	8.3µM	x	n	n	13µM	x
COc1cccc(/C=N/n2cnc3cc(C)c(C)cc32)c1OC	n	n	n	u	n	n
Cc1noc(C)c1-c1ccc(C(=O)Nc2ccc(C(C)C)cc2)c2occc12	x	x	n	x	x	x
O=C(/C=C/c1ccc(Br)cc1)c1ccc(NC2=NCCCS2)cc1	u	u	-100	u	u	u
CC(C)(C)c1ccc(S(=O)(=O)N2CCC(c3nc4ccc(Cl)cc4[nH]3)CC2)cc1	n	u	n	u	12µM	u
COc1ccc(NC(=O)CN(C)S(=O)(=O)c2ccc3[nH]c4c(c3c2)CCCC4)cc1Cl	x	n	n	x	x	x
CCOC(=O)c1ccc(NC(=O)c2cccc(S(=O)(=O)N3CCOCC3)c2)cc1	n	u	n	3.5µM	6.6µM	u
COCCN=C1NN=C(c2cc(C)n(CC3CCCO3)c2C)CS1 (centres undefined)	9.28µM	x	n	n	u	n
O=C(CN1CCOCC1)Nc1ccc2c(c1)CCC2	n	x	n	n	n	x
CCOC(=O)C1=CCN(S(=O)(=O)c2ccccc2Cl)C1c1cccc(C)c1 (centres undefined)	x	x	n	x	x	x
COc1cccc(-c2nnc(-c3ccco3)o2)c1	n	u	n	n	n	u
Cn1nnnc1Sc1ncnc2scc(-c3cccc(C(F)(F)F)c3)c12	x	x	-99.4	x	x	x
COc1ccc(SC[C@H](Cc2ccccc2)N2CCN(C)CCC2=O)cc1	10.4µM	x	n	n	13.1µM	x
COC(=O)c1ccccc1NC(=O)CCCCCn1nnc2ccccc2c1=O	n	x	n	n	n	x
c1ccc(C2[C@H]3CN(Cc4cccnc4)[C@H](c4ccccc4)C34CC2(c2cccnc2)C4)cc1 (some centres undefined)	2.9µM	x	-65	n[8.37 µM]	2.3µM	x
COc1ccc(/C=N/Nc2nc(C)cc(=O)[nH]2)cc1OC	u	n	n	n	u	n
CCN(CC)C(=O)[C@H]1C[C@H](CC(=O)NCc2cccc(C(F)(F)F)c2)C(=O)N2CCc3c([nH]c4ccc(Cl)cc34)[C@]12C	x	x	n	u	x	x
COc1ccc(NC(=O)C2CC(=O)N(C)C(=Nc3ccc4c(c3)OCO4)S2)cc1 (centres undefined)	u	u	n	n	10µM	n

Screens (PubChem)
